Screening results (PubChem)
Most compounds without a hit are left out; they make up all but 19% or so of the library.
ELG1 repair inh – inhibitors of ELG1-dependent DNA repair in HEK293T cells; HEK293T ELG1-luciferase reporter, luminescence, 16 h; DNA damage induced by 5-fluorouridine; Potency, µM (series often up to 46.1 µM), without a hit: at the top dose activity change, negative = inhibition, hits mostly inhibitors; actives 2.3% (n = 330,000); AID 504467; note: potency is the fitted concentration of half-maximal effect; nearly all actives have a fitted effect of over 55% in size
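Luminescence from the luciferase reporter, measured 30 min after ONE-Glo reagent at room temperature, was the read-out. Beforehand, 2,000 cells per well were exposed for 16 hr at 37 °C to 5-fluorouridine together with compound or vehicle.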
IL1B secr inh – inhibitors of inflammasome signaling (IL-1 beta secretion). THP-1 LPS/ATP IL-1B secretion, AlphaLISA, 16 h; active compounds read low. activity change, % at 57.5 µM. actives 4.7% (n = 360,000); in the data active = activity change below about -50%; inconclusive = mostly about -30% to -49%
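THP-1 cells pretreated 1 hr with compounds (up to 57.5 uM final), then stimulated with LPS (250 ng/mL final) plus ATP (1.25 mM final); secreted IL-1B measured by AlphaLISA after 16 hr, decreased signal indicating inhibition.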
DT40 TDP1 no CPT – qHTS for Inhibitors of human tyrosyl-DNA phosphodiesterase 1 (TDP1): qHTS in cells in absence of CPT; actives 15% (n = 420,000); Potency, µM (doses to about 46.2 µM), for inactives: top-dose activity change, negative = growth inhibition, usual class: inhibitors; DT40 Tdp1-/- hTDP1 cells, no CPT, ATP luminescence, 48 h; note: potency is the fitted concentration of half-maximal effect; nearly all actives have a fitted effect of over 55% in size
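A cellular qHTS used chicken DT40 cells lacking endogenous Tdp1 but carrying stably transfected human TDP1. Compounds were applied without camptothecin, and cell growth kinetics were judged by ATP-dependent luminescence after ≥48 hr.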
TDP1 cell CPT – growth inhibition of DT40 Tdp1-/-;hTDP1 cells with camptothecin (screen for TDP1 inhibitors); Potency, µM (series often up to 46.2 µM), for the others: top-dose activity change, negative = growth inhibition, actives largely listed as inhibitors; actives 12% (n = 420,000); chicken DT40 Tdp1-/-;hTDP1 cells + 20 nM CPT, ATP luminescence, 48 h; note: potency is the fitted concentration of half-maximal effect; nearly all actives have a fitted effect of over 55% in size
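Chicken DT40 Tdp1-/- cells stably complemented with human TDP1 were seeded at 400 cells/well in medium containing 20 nM camptothecin, exposed to pin-transferred compounds, and grown at 37 °C for at least 48 hr. Viability was read as ATP luminescence.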
HT1080-NT tox – kills 2HG-producing HT-1080-NT fibrosarcoma cells. HT-1080-NT fibrosarcoma viability, CellTiter-Glo ATP luminescence, 48 h. Potency, µM (top dose mostly 46.1 µM), without a hit: top-dose activity, negative = less viability, most hits filed as cytotoxic. actives 1.6% (n = 360,000). AID 686970;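 note: NT is the 2HG producing partner of a matched IDH1 knockdown line; potency is the fitted concentration of half-maximal effect; 0% = DMSO-treated cells and -100% = media-only wells without cells; nearly all actives have a fitted effect of over 55% in size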
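Toxicity toward the 2HG-producing NT line was scored as %Activity, normalised to DMSO and no-cell wells, from CellTiter-Glo luminescence after 48 hours' treatment.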
HT1080 IDH1KD tx – kills HT-1080 cells with IDH1 knockdown; HT-1080 IDH1 knockdown viability, ATP luminescence, 48 h; Potency, µM (doses to about 46.1 µM), without a hit: at the highest dose activity, negative = toxicity, actives largely listed as cytotoxic; actives 2% (n = 360,000);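 note: potency is the fitted concentration of half-maximal effect; 0% = DMSO wells and -100% = cell-free medium wells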
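Assay cells: HT-1080 with IDH1 knockdown, 750 per well, RPMI/5% FBS. Exposure: 48 h at 37 °C following 2 h pre-incubation. Read: CellTiter-Glo luminescence; fitted concentration-response, curve class assigned.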
An asterisk follows results filed as active; ? = inconclusive; nt = no result shown; [ ] = dose if it differs, or a comment. Unless noted, calls come from the whole dose curve; as a rule, active = well fitted curve in the direction sought with a large enough effect; inconclusive = small, poorly fitted or top-dose-only effect, or another doubt; inactive = no such curve, though single readings can be large; an effect the other way counts as inactive or inconclusive. Unless noted, % is set by controls: 0 for no effect and ±100 for the full control effect.

SMILES | ELG1 repair inh | IL1B secr inh | DT40 TDP1 no CPT | TDP1 cell CPT | HT1080-NT tox | HT1080 IDH1KD tx
CCC(CO)Oc1cc(NC(=O)c2cccc(Cl)c2)c2ncn(C(C)C)c2c1 (stereo not drawn) | ? | ? | ? | ? | -4% | -4%
CCOC(=O)c1cc(-c2ccc(OC)cc2)n(CCC(=O)NCc2ccc(OC)cc2)c1C | nt | nt | 18µM* | ? | nt | nt
CCn1cc(C(=O)NCc2ccc3c(c2)OCO3)c(=O)c2cc(F)c(N3CCN(C(=O)c4ccco4)CC3)cc21 | 9.2µM* | -59* | 10µM* | 12µM* | 18µM* | 18µM*
Cn1c(=O)c2c(n3c4ccccc4nc13)NC(=O)CC2c1cccc(F)c1 (stereo not drawn) | nt | nt | -27% | -22% | nt | nt
Cc1c(C(=O)C(=O)N2c3ccc(F)cc3CCC2C)c2ccccc2n1C (stereo not drawn) | -1% | 27 | 2.6µM* | 2.6µM* | 3.3µM* | 2.3µM*
Cc1cc(C)n(-c2cccc(C(=O)NCC3Cc4cc(Cl)cc(-c5cnccn5)c4O3)c2)n1 (stereo not drawn) | nt | nt | ? | -4%[9.04 µM] | nt | nt
O=C(Nc1ccc(OC(F)F)c(Cl)c1)c1cccc(OC(F)F)c1 | ? | -55* | ? | ? | ? | ?
S=C(NCCC1=CCCCC1)Nc1ccc(Cl)cc1 | ? | 11 | 21µM* | 23µM* | 16% | 7%
O=C(CSc1ccc(Br)cc1)N1CCN(S(=O)(=O)c2ccccc2)CC1 | ? | -9 | -27% | 2% | -1% | -7%
CCOC(=O)[C@@H](C)N(C(=O)OC(C)(C)C)S(=O)(=O)N(Cc1ccccc1)[C@H](C(=O)OC)C(C)C | nt | 57 | ? | 23µM* | 9% | 3%
COc1ccc(C(=O)CCN2CCN(c3ccc(OC)cc3)CC2)cc1 | 10% | -101* | 2.1µM* | 2.1µM* | ? | ?
COC(=O)c1ccc(NC(=O)CSc2n[nH]c(CC(C)C)n2)cc1 | nt | nt | 5% | 12% | nt | nt
O=C(NCCc1ccc(Cl)cc1)C1CCN(C(=O)c2sccc2-n2cccc2)CC1 | ? | -23 | ? | ? | -9% | -17%
COc1ccc(N2C(=O)CSC23CCCCC3)cc1 | -5% | -1 | ? | -13% | 0% | 6%
CCN(CC)CCN(C(=O)c1cccc(N2C(=O)CCC2=O)c1)c1nc2cc3c(cc2s1)OCO3 | 5% | ? | 1% | 22% | -6% | -4%
CC(C)c1[nH]nc2c1C(c1cccs1)C(C#N)=C(N)O2 (stereo not drawn) | -19% | -86* | ? | ? | ? | -19%
CCCN1CCC(N2CCN(c3cccc(C(F)(F)F)c3)CC2)CC1 | -1% | 51 | 21µM* | 23µM* | ? | -6%
COCCN1C[C@@H](CO)O[C@@H](n2cnc3c(NC4CCC4)ncnc32)C1 | nt | -11 | 5% | 15% | 11% | 3%
CNc1ccc(-c2nc(-c3ccncc3)no2)cc1[N+](=O)[O-] | nt | nt | -6% | -14% | nt | nt
Cc1ccc(CN2C(=O)C(C)Nc3ncnc(N4CCN(c5ccccn5)CC4)c32)cc1 (stereo not drawn) | ? | -2 | 18µM* | ? | ? | -14%
CCN(CC)CC(=O)c1c(C)n(C)c2ccc(OC)cc12 | nt | nt | 3% | 5% | nt | nt
Cc1cc2ccccn2c1C(=O)c1ccc(NN)c([N+](=O)[O-])c1 | -13% | ? | ? | 16µM* | ? | ?
Cc1ccc(/C=C2\SC(=S)N(CCC(=O)NNS(=O)(=O)c3ccc(C)cc3)C2=O)cc1 | -2% | -2 | -25% | 1% | -10% | -10%
O=C(CCS(=O)(=O)c1nc(-c2ccc3c(c2)OCO3)cc(C(F)(F)F)n1)Nc1ccc(F)cc1F | nt | nt | 21µM* | ? | nt | nt
C#CCOCCOCCOCCNc1nc(N2CCN(C(=O)CCCCCCCCCCNC(=O)[C@@H](CCSC)n3cc(CCO)nn3)CC2)nc(N2CCN(C(=O)CCCCCCCCCCNC(=O)[C@H](CCSC)n3cc(CCO)nn3)CC2)n1 | -4% | ? | ? | 6.5µM* | -20% | -1%
SMILES | ELG1 repair inh | IL1B secr inh | DT40 TDP1 no CPT | TDP1 cell CPT | HT1080-NT tox | HT1080 IDH1KD tx
COc1ccc(/C(N)=N/OC(=O)CSc2ccc(C)cc2)cc1 | -6% | -1 | -20% | -8% | 18% | -4%
COc1ccc(Cl)cc1N1C(=O)/C(=C/c2sccc2C)N=C1SCC(=O)NC1CC1 | nt | -70* | 16µM* | ? | -20% | -20%
CCCS(=O)(=O)c1c(S(=O)(=O)CCC)c2cc(C(C)(C)C)ccn2c1C(=O)c1ccc(C)cc1 | nt | nt | 15µM* | 23µM* | nt | nt
CCOc1ccc(C(=O)NC(=S)Nc2ccccc2N2CCOCC2)cc1Br | ? | -14 | 16µM* | ? | -2% | 0%
CCCCn1nnnc1C(c1ccccc1)N1CCN(c2ccccn2)CC1 (stereo not drawn) | nt | ? | 16µM* | -46% | 15% | 10%
CCOC(=O)CSc1ccc(-c2nc3ccccc3[nH]2)cn1 | 0% | -82* | ? | ? | -20% | -23%
COc1cc(OC)cc(C(=O)N2CCC(c3ccncc3)CC2)c1 | nt | nt | -12% | -18% | nt | nt
CN(C(=O)/C=C/c1ccccc1)C1CCCCC1 | nt | -51* | -22% | -2% | 14% | 11%
Cc1ccc(CNC(=O)CS(=O)(=O)Cc2nc(-c3ccccc3F)oc2C)cc1 | 4% | 9 | ? | -18% | 0% | 0%
CCCCOC(=O)c1cccc(NC(=O)c2cc3ccccc3o2)c1 | nt | nt | 5.2µM* | 13µM* | nt | nt
Cc1nnnn1/C(=C\c1ccccc1)C(=O)OCC(=O)NC(C)(C)C | 16µM* | -5 | 10µM* | 16µM* | -21% | ?
Cc1cc2ccccc2cn1 | nt | nt | -10% | -9% | nt | nt
CCOC(=O)c1cc[nH]c1CC(=O)NC | 0% | 17 | 11% | 1% | 0% | 0%
Cc1ccc2oc(=O)cc(CN3CCN(C/C=C/c4ccccc4)CC3)c2c1 | -16% | 8 | 16µM* | ? | 0% | 10%
C[C@H](CSC(=O)c1ccccc1)C(=O)N1C[C@@H](Sc2ccccc2)C[C@H]1C(=O)O | nt | nt | -8% | -1% | nt | nt
Cc1ccc(Cl)cc1N1CCN(CCNC(=O)Nc2ccccc2Cl)CC1 | nt | nt | 12µM* | 16µM* | nt | nt
Cc1onc(-c2c(F)cccc2Cl)c1C(N)=S | -3% | -23 | -19% | -7% | 1% | 3%
